Whole data set: some 16,000 sequences, median “rpm ratio (pull-down/input)” near 0.94, cut for the highest 2% near 1.7. The full list was thinned out, with the highest values kept by preference.

The target of the assay is T1, MBP-FoxP1dN (Mus musculus, UniProt P58462 326-579).
T1 sequence: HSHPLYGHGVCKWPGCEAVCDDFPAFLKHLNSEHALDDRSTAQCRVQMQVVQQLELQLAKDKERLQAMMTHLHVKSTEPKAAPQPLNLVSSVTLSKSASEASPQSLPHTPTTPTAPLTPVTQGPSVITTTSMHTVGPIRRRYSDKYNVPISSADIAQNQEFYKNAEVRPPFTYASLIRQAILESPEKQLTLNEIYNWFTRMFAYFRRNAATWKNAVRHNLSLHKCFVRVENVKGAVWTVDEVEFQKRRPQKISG
Briefly: PD-seq (MBP pull-down with sequencing); 20 mM Tris-HCl pH 7.5, 100 mM NaCl, 1.5 mM MgCl2, 0.4 uM protein, 0.1 uM dsDNA library, 30 min, room temperature, amylose pull-down; high values mean tight binding. The following applies: protein: recombinant; tags: His6-MBP; chain copies: 2; dsDNA, one strand shown. An outline of the steps:
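Binding is reads-per-million enrichment of pull-down over input, with replicates pooled. It comes from 30 min room-temperature incubation in Tris pH 7.5 buffer with NaCl and MgCl2 of 0.4 µM His6-MBP-tagged, N-terminally truncated mouse FoxP3 or FoxP1 fragment from E. coli with 0.1 µM Klenow-filled degenerate double-stranded DNA library, followed by amylose resin capture, three washes and Illumina sequencing of the released DNA.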
As to “GATGATTGTTCTCCCAGCTGATGAATTTTTTTGATCGAGTAAACAAATTTTCCTAATCTTTCTGTTCAAGCGCCATCTAC”, the binding signal was 0.955 RPM ratio (pull-down/input). For “GATGATTGTTCTCCCAGCTGATGAATTCTTGTTATCGAGTAAACAAATTTTCCTAATCTTTCTGTTCAAGCGCCATCTAC” the value was 2.09 RPM ratio (pull-down/input); for “GATGATTGTTCTCCCAGCTGATGAATTATTGTGGTCGAGTAAACAAATTTTCCTAATCTTTCTGTTCAAGCGCCATCTAC”, 1.51 RPM ratio (pull-down/input); for “GATGATTGTTCTCCCAGCTGATGAATTTCCCCATTCGAGTAAACAAATTTTCCTAATCTTTCTGTTCAAGCGCCATCTAC”, 0.898 RPM ratio (pull-down/input). For “GATGATTGTTCTCCCAGCTGATGAATTTTTATTATCGAGTAAACAAATTTTCCTAATCTTTCTGTTCAAGCGCCATCTAC” the value was 2.02 RPM ratio (pull-down/input); for “GATGATTGTTCTCCCAGCTGATGAATTACCAGGTTCGAGTAAACAAATTTTCCTAATCTTTCTGTTCAAGCGCCATCTAC”, 0.873 RPM ratio (pull-down/input); for “GATGATTGTTCTCCCAGCTGATGAATTCACTCCCTCGAGTAAACAAATTTTCCTAATCTTTCTGTTCAAGCGCCATCTAC”, 0.792 RPM ratio (pull-down/input). Under “GATGATTGTTCTCCCAGCTGATGAATTTGCAATATCGAGTAAACAAATTTTCCTAATCTTTCTGTTCAAGCGCCATCTAC” stands 1.34 RPM ratio (pull-down/input); under “GATGATTGTTCTCCCAGCTGATGAATTCTCGGCCTCGAGTAAACAAATTTTCCTAATCTTTCTGTTCAAGCGCCATCTAC”, 0.731 RPM ratio (pull-down/input); under “GATGATTGTTCTCCCAGCTGATGAATTGTCGTTGTCGAGTAAACAAATTTTCCTAATCTTTCTGTTCAAGCGCCATCTAC”, 1.38 RPM ratio (pull-down/input). Regarding “GATGATTGTTCTCCCAGCTGATGAATTTGACCGATCGAGTAAACAAATTTTCCTAATCTTTCTGTTCAAGCGCCATCTAC”, the binding signal is 0.841 RPM ratio (pull-down/input). As to “GATGATTGTTCTCCCAGCTGATGAATTAGTTCTGTCGAGTAAACAAATTTTCCTAATCTTTCTGTTCAAGCGCCATCTAC”, the binding signal is 0.873 RPM ratio (pull-down/input). Under “GATGATTGTTCTCCCAGCTGATGAATTATAAATATCGAGTAAACAAATTTTCCTAATCTTTCTGTTCAAGCGCCATCTAC” stands 2.01 RPM ratio (pull-down/input). For “GATGATTGTTCTCCCAGCTGATGAATTTGGCAGCTCGAGTAAACAAATTTTCCTAATCTTTCTGTTCAAGCGCCATCTAC” the value was 0.875 RPM ratio (pull-down/input).

On to “GATGATTGTTCTCCCAGCTGATGAATTTACTTCTTCGAGTAAACAAATTTTCCTAATCTTTCTGTTCAAGCGCCATCTAC”, for which the binding signal is 1.33 RPM ratio (pull-down/input).

With “GATGATTGTTCTCCCAGCTGATGAATTTGTGTTATCGAGTAAACAAATTTTCCTAATCTTTCTGTTCAAGCGCCATCTAC”, the binding signal is 2.08 RPM ratio (pull-down/input). Under “GATGATTGTTCTCCCAGCTGATGAATTTTACATATCGAGTAAACAAATTTTCCTAATCTTTCTGTTCAAGCGCCATCTAC” stands 0.97 RPM ratio (pull-down/input); under “GATGATTGTTCTCCCAGCTGATGAATTTCGTTAATCGAGTAAACAAATTTTCCTAATCTTTCTGTTCAAGCGCCATCTAC”, 0.996 RPM ratio (pull-down/input); under “GATGATTGTTCTCCCAGCTGATGAATTTTATATTTCGAGTAAACAAATTTTCCTAATCTTTCTGTTCAAGCGCCATCTAC”, 1.07 RPM ratio (pull-down/input). Under “GATGATTGTTCTCCCAGCTGATGAATTGTTGCTTTCGAGTAAACAAATTTTCCTAATCTTTCTGTTCAAGCGCCATCTAC” stands 2.12 RPM ratio (pull-down/input). Under “GATGATTGTTCTCCCAGCTGATGAATTGATGTTGTCGAGTAAACAAATTTTCCTAATCTTTCTGTTCAAGCGCCATCTAC” stands 2.52 RPM ratio (pull-down/input); under “GATGATTGTTCTCCCAGCTGATGAATTTGTTTGTTCGAGTAAACAAATTTTCCTAATCTTTCTGTTCAAGCGCCATCTAC”, 2.73 RPM ratio (pull-down/input); under “GATGATTGTTCTCCCAGCTGATGAATTGTCATATTCGAGTAAACAAATTTTCCTAATCTTTCTGTTCAAGCGCCATCTAC”, 1.17 RPM ratio (pull-down/input). Take “GATGATTGTTCTCCCAGCTGATGAATTTTTGATGTCGAGTAAACAAATTTTCCTAATCTTTCTGTTCAAGCGCCATCTAC”: the binding signal is 1.3 RPM ratio (pull-down/input). Under “GATGATTGTTCTCCCAGCTGATGAATTTTATTTCTCGAGTAAACAAATTTTCCTAATCTTTCTGTTCAAGCGCCATCTAC” stands 1.16 RPM ratio (pull-down/input); under “GATGATTGTTCTCCCAGCTGATGAATTGTGATCGTCGAGTAAACAAATTTTCCTAATCTTTCTGTTCAAGCGCCATCTAC”, 1.16 RPM ratio (pull-down/input); under “GATGATTGTTCTCCCAGCTGATGAATTGTGATGATCGAGTAAACAAATTTTCCTAATCTTTCTGTTCAAGCGCCATCTAC”, 1.42 RPM ratio (pull-down/input). “GATGATTGTTCTCCCAGCTGATGAATTGTAAATATCGAGTAAACAAATTTTCCTAATCTTTCTGTTCAAGCGCCATCTAC”: the binding signal was 2.72 RPM ratio (pull-down/input). For “GATGATTGTTCTCCCAGCTGATGAATTGTTTTATTCGAGTAAACAAATTTTCCTAATCTTTCTGTTCAAGCGCCATCTAC” the value was 1.6 RPM ratio (pull-down/input); for “GATGATTGTTCTCCCAGCTGATGAATTCTAAACATCGAGTAAACAAATTTTCCTAATCTTTCTGTTCAAGCGCCATCTAC”, 2.07 RPM ratio (pull-down/input); for “GATGATTGTTCTCCCAGCTGATGAATTTCGTGTTTCGAGTAAACAAATTTTCCTAATCTTTCTGTTCAAGCGCCATCTAC”, 1.02 RPM ratio (pull-down/input). As for “GATGATTGTTCTCCCAGCTGATGAATTATAAAAATCGAGTAAACAAATTTTCCTAATCTTTCTGTTCAAGCGCCATCTAC”, the binding signal was 1.08 RPM ratio (pull-down/input).

Values taken from paper PMC12820563, “FoxP3 forms a head-to-head dimer in vivo and stabilizes its multimerization on adjacent microsatellites”.
